Source: PubChem (The Scripps Research Institute Molecular Screening Center)
PAFAH1B2 inh – PAFAH1B2 enzyme inhibitors, primary screen, biochemical, fluorescence polarization, human; recombinant PAFAH1B2, FP-rhodamine activity probe; inhibition, % at 3.39 µM; actives 1.2% (n = 340,000); AID 492953, 2010;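 active means inhibition above the mean of all tested compounds plus 3 SD, cut at about 24% in these data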;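 further: 0% = enzyme with DMSO and 100% = wells lacking PAFAH1B2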
Target sequence (P68402 whole entry, looked up): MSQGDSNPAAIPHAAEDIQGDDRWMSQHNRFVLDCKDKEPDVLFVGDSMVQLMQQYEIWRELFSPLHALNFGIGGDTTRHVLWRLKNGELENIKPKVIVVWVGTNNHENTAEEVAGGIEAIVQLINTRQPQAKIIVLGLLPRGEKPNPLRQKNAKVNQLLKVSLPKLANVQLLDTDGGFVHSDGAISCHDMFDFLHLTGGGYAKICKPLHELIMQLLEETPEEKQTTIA
PP1 counter – PP1-alpha phosphatase inhibitors, primary screen, counter-screen for PP5 inhibitor project, biochemical, fluorescence, OMFP substrate, single point; Serine/threonine-protein phosphatase PP1-alpha catalytic subunit (Homo sapiens), P62136; purified PP1alpha; inhibition, % at 6.7 µM; actives 0.9% (n = 320,000); AID 2235, 2010;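 active means inhibition above the mean inhibition of all tested compounds plus 3 SD, computed separately for each screening campaign, cut at about 15% in these data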
PAFAH2 inh – PAFAH2 enzyme inhibitors, primary screen, biochemical, fluorescence polarization, human; Platelet-activating factor acetylhydrolase 2, cytoplasmic (Homo sapiens), Q99487; recombinant PAFAH2, FP-rhodamine activity probe; inhibition, % at 3.39 µM; actives 0.99% (n = 340,000);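 active means inhibition above the mean over all tested compounds plus 3 SD, cut at about 30% in these data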;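 further: inhibitors block probe labeling of enzyme so polarization drops; 0% = enzyme with DMSO and 100% = wells lacking PAFAH2 protein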
pPAFAH FP inh – pPAFAH enzyme inhibitors, primary screen, biochemical, fluorescence polarization, human; recombinant pPAFAH, FP-rhodamine probe fluorescence polarization; inhibition, % at 3.39 µM; actives 1.5% (n = 330,000);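 active means inhibition above the mean inhibition across the screen plus 3 SD, cut at about 25% in these data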;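 further: inhibitors block binding of the rhodamine activity-based probe so polarization drops; 0% = enzyme with DMSO and 100% = wells lacking pPAFAH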
PP5 inh – PP5 phosphatase inhibitors, primary screen, biochemical, fluorescence. Serine/threonine-protein phosphatase 5 (Homo sapiens), P53041. purified PP5c, OMFP substrate fluorescence. inhibition, % at 6.7 µM. actives 0.18% (n = 320,000). AID 1987, 2009;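 active means inhibition above the campaign's mean inhibition across all tested compounds plus 3 SD, cut at about 9.5% in these data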;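 further: 0% = DMSO only and 100% = 100 µM cantharidin control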
PAFAH1B3 FP inh – PAFAH1B3 enzyme inhibitors, primary screen, biochemical, fluorescence polarization, human; Platelet-activating factor acetylhydrolase IB subunit alpha1 (Homo sapiens), Q15102; recombinant PAFAH1B3, FP-rhodamine probe; inhibition, % at 3.39 µM; actives 0.28% (n = 340,000);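 active means inhibition above the screen-wide average of all tested compounds plus 3 SD, cut at about 25% in these data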;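 further: 0% = enzyme with DMSO only and 100% = wells lacking PAFAH1B3 protein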
Target sequence (Q15102 whole entry, looked up): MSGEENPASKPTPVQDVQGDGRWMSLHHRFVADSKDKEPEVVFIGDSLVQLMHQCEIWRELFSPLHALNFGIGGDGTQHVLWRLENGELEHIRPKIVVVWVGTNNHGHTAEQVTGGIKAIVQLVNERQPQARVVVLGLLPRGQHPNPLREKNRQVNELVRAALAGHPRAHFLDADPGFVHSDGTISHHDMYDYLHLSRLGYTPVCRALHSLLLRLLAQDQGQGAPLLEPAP
Active calls of the source: *; . = no result shown; + = active, no number. Most compounds without a hit are left out; they make up all but 3.4% or so of the library.

SMILES	PAFAH1B2 inh	PP1 counter	PAFAH2 inh	pPAFAH FP inh	PP5 inh	PAFAH1B3 FP inh
N/C(=N\OC(=O)c1ccc(F)cc1)c1ccc(Br)cc1	2	-3	-1	-5	1	3
CCCCn1c(N)c(N(CC(C)C)C(=O)CN2C(=O)NC3(CCC(C(C)(C)CC)CC3)C2=O)c(=O)[nH]c1=O (configuration not stated)	31*	.	-1	.	.	7
COc1ccc(Cl)cc1C(=O)Nc1ccc(NC(C)=O)cc1	-5	2	5	-2	-7	8
Cc1ccc(S(=O)(=O)N2[C@@H](c3cccc(C)c3)C(C(=O)O)=C[C@H]2C(C)(C)C)cc1	31*	.	5	1	.	0
O=c1oc2ccccc2nc1/C=C(O)/C=C\c1ccccc1	6	4	2	33*	1	-2
O=C(c1n[nH]c2ccccc12)N1CCN(S(=O)(=O)c2ccc(Cl)cc2)CC1	17	-2	-4	2	6	4
CCn1nc([N+](=O)[O-])c(C(C#N)c2nc3ccccc3n2C)c(Cl)c1=O (configuration not stated)	9	-6	11	14	3	12
CCc1ccc(C(=O)Nc2cc(S(=O)(=O)N3CCOCC3)ccc2N2CCOCC2)cc1	8	.	-3	4	.	1
CCOc1cc(CNCC2CCCO2)cc(Br)c1OCC(N)=O (configuration not stated)	6	17*	-1	-2	2	3
O=C(O)c1cccc(NC(=S)N/N=C/c2ccccc2OCc2cccc(Br)c2)c1	7	.	-15	.	.	8
CCOC(=O)COc1cc2c(C(=O)OCC)c(C)oc2cc1Br	5	3	1	8	0	4
O=C1C(=O)N2C(=C1C(=O)N1CCCCCC1)c1ccccc1CC21CCCC1	57*	1	3	0	-1	6
CCOc1ccc(C(=O)N/N=C(/C)C2C(=O)c3ccccc3C2=O)cc1	-3	-4	0	4	1	10
COc1cccc(/C=N/NC(=O)c2cc3c(OC)cccc3[nH]2)c1OC	1	-3	-4	6	0	0
CCn1cc([N+](=O)[O-])c(C(=O)Nc2ccn(C34CC5CC(CC(C5)C3)C4)n2)n1	29*	-2	1	-3	2	9
COc1ccnc(N2CCN(c3ccc(Cl)cc3)CC2)c1C#N	24*	1	7	-4	2	5
CC(C)NC(=O)N(C)C[C@H]1Oc2c(NC(=O)Nc3ccc(C(F)(F)F)cc3)cccc2C(=O)N([C@H](C)CO)C[C@@H]1C	1	.	1	15	.	-5
Cn1c(SCC(=O)c2ccc(O)c(O)c2)nnc1-c1ccccc1	10	.	19	.	.	6
CCOC(=O)N1CCC(N2CCN(S(=O)(=O)c3ccc(Cl)cc3)CC2)CC1	29*	-3	5	0	3	0
O=C(C1=C(O)C(=O)N(CCCn2ccnc2)C1c1cccc(Br)c1)c1ccco1 (configuration not stated)	1	47*	-2	2	0	-1
Cc1ccc(/C=N/NS(=O)(=O)c2ccc([N+](=O)[O-])cc2)o1	0	-2	0	3	-1	6
CC(=O)Nc1ccc(NC(=O)COc2ccc(-c3ccc(C#N)cc3)cc2)cc1	-3	17*	5	0	-2	0
O=C(c1cc(COc2ccc(F)cc2Cl)on1)N1CCN(C2CCCC2)CC1	1	1	-7	26*	3	4
COc1cccc2c1C(=O)c1c(O)c3c(c(O)c1C2=O)CC(O)(C(=O)CO)CC3OC1CC(N(C)C)C(O)C(C)O1 (configuration not stated)	61*	.	60*	.	.	47*
O=C(N/C=C/c1ccco1)OCc1ccccc1	-2	1	5	26*	1	10
SMILES	PAFAH1B2 inh	PP1 counter	PAFAH2 inh	pPAFAH FP inh	PP5 inh	PAFAH1B3 FP inh
CCC[C@@H]1CCCO[C@@](C(=O)NCc2ccccn2)(C(F)(F)F)C1	30*	0	9	1	6	9
O=C(O)c1cccnc1SC1CC(=O)N(c2ccc(OC(F)F)cc2)C1=O (configuration not stated)	0	16*	0	-1	4	9
Cc1ccc(NS(=O)(=O)c2ccc(C(=O)N3CCN(c4ccccn4)CC3)cc2)cc1	6	3	-1	25*	3	0
COC(=O)c1ccc(N)cc1O	-5	1	4	0	-1	5
O=C(COC(=O)C1CC2C=CC1C2)Nc1ccc2c(c1)OC(F)(F)O2 (configuration not stated)	0	6	46*	26*	3	1
C=C(C)C(=O)Nc1cccc(C2=NOC3(C2)C[C@@H](C(N)=O)N(C(=O)C(=C)C)C3)c1 (some centres not stated)	4	5	3	-1	1	14
Cc1cc(C(=O)CSc2cccc[n+]2[O-])c(C)n1-c1ccc(Br)cc1	.	-2	.	44*	3	.
Cc1ccc(C(O)(COC(=O)C(C)C)COC(=O)C(C)C)c(O)c1	6	-1	4	1	7	13
Cc1ccc(S(=O)(=O)NCCc2cc3ccc(C)cc3[nH]c2=O)cc1	27*	-1	-14	7	1	-1
CN1/C(=C\C(=O)c2ccco2)C(C)(C)c2ccccc21	-47	-3	-76	-9	0	-48
Cc1occc1C(=O)NNC(=O)Nc1ccc(F)cc1F	-3	1	4	1	2	11
O=C(CSc1nnc(CNC(=O)c2ccco2)o1)Nc1ccc(Br)cc1	7	-3	0	6	-1	1
Cn1cc([N+](=O)[O-])c(C(=O)Nc2ccn(C34CC5CC(CC(C5)C3)C4)n2)n1	25*	1	1	-1	3	2
CCCn1nnc(NC(=S)NC(=O)/C=C/c2ccco2)n1	3	2	12	26*	1	4
COc1ccc(/C=N/NC(=O)c2cccnc2)c2ccccc12	155*	-3	+	3	2	199*
Cc1ccc(S(=O)(=O)Nc2ccc3c(c2)nc(CCN2CCN(c4ccccn4)CC2)n3C)cc1	12	-2	-5	2	0	1
